# In the library only some 2.4% were active in any assay of this set; here they are far more common.
# POLK inh – inhibitors of human DNA polymerase kappa. purified Pol kappa, fluorescent DNA synthesis assay, 10 min. Potency, µM (top dose mostly 107 µM), without a hit: at the highest dose activity, negative = inhibition, usual class: inhibitors. actives 0.53% (n = 400,000); further: on the % scale 0 is the no-effect control and ±100 the full control effect
#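 Fluorescent qHTS in 1536-well format: enzyme (10 nM) and compound sat 15 min at room temperature before 50 nM substrate (final) was added. Signal taken at 0 and 10 min; no-enzyme buffer wells were negative controls.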
# FEN1 inh – inhibitors of human flap endonuclease 1. actives 0.35% (n = 390,000). AID 588795. Potency, µM (doses to about 114 µM), for inactives: top-dose activity change, negative = inhibition, usual class: inhibitors. Recombinant FEN1 flap cleavage, fluorescence, 15 min. P39748; further: on the % scale 0 is the no-effect control and ±100 the full control effect; nearly all actives have a fitted effect of over 65% in size
#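 Compounds are tested as a concentration series against 10 nM FEN1; after a 15 min room-temperature preincubation, 50 nM substrate starts cleavage, with plate reads at 0 and 15 min. Normalized responses are fitted by a Hill equation.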
# POLB inh – inhibitors of human DNA polymerase beta; Potency, µM (titrated, usually from 114 µM), without a hit: at the top dose activity change, negative = inhibition, most hits filed as inhibitors; Pol beta primer extension/strand displacement, fluorescence kinetic; actives 1.3% (n = 340,000); further: on the % scale 0 is the no-effect control and ±100 the full control effect
#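 10 nM enzyme + cpd, 15 min RT; start with substrate 50 nM final; read 0 min and after 10 min RT. Corrected, normalized data; 4-parameter Hill curve fit.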
# Pol iota inh – inhibitors of human DNA polymerase iota; Q9UNA4; Potency, µM (highest dose often 115 µM), for the others: at the highest dose activity, negative = inhibition, most hits filed as inhibitors; actives 1% (n = 390,000); Pol iota fluorescent replication assay, 10 min; AID 588590
#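 Fluorescent replication assay read twice, at 0 min and 10 min after adding 50 nM (final) substrate. Enzyme (10 nM) and compounds were first incubated 15 min at room temperature; enzyme-free buffer wells were negative controls.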
# Pol eta inh – DNA polymerase eta (human) inhibition | actives 1.2% (n = 390,000) | recombinant Pol eta, fluorescent DNA replication assay | AID 588591 | Q9Y253 | Potency, µM (highest dose often 114 µM), for the others: at the highest dose activity change, negative = inhibition, usual class: inhibitors; further: on the % scale 0 is the no-effect control and ±100 the full control effect
#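 Fluorescent replication assay: 50 nM final substrate added after a 15 min room-temperature compound preincubation with 10 nM enzyme. Signal taken at 0 min and again at 10 min.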
# WRN inhibitor – inhibitors of human WRN helicase. Q14191. WRN helicase unwinding, fluorescent forked duplex, kinetic. Potency, µM (top dose mostly 114 µM), for inactives: at the top dose activity change, negative = inhibition, most hits filed as inhibitors. actives 0.46% (n = 360,000). AID 651768; further: on the % scale 0 is the no-effect control and ±100 the full control effect; nearly all actives have a fitted effect of over 55% in size
# Target sequence (Q14191 whole entry, looked up): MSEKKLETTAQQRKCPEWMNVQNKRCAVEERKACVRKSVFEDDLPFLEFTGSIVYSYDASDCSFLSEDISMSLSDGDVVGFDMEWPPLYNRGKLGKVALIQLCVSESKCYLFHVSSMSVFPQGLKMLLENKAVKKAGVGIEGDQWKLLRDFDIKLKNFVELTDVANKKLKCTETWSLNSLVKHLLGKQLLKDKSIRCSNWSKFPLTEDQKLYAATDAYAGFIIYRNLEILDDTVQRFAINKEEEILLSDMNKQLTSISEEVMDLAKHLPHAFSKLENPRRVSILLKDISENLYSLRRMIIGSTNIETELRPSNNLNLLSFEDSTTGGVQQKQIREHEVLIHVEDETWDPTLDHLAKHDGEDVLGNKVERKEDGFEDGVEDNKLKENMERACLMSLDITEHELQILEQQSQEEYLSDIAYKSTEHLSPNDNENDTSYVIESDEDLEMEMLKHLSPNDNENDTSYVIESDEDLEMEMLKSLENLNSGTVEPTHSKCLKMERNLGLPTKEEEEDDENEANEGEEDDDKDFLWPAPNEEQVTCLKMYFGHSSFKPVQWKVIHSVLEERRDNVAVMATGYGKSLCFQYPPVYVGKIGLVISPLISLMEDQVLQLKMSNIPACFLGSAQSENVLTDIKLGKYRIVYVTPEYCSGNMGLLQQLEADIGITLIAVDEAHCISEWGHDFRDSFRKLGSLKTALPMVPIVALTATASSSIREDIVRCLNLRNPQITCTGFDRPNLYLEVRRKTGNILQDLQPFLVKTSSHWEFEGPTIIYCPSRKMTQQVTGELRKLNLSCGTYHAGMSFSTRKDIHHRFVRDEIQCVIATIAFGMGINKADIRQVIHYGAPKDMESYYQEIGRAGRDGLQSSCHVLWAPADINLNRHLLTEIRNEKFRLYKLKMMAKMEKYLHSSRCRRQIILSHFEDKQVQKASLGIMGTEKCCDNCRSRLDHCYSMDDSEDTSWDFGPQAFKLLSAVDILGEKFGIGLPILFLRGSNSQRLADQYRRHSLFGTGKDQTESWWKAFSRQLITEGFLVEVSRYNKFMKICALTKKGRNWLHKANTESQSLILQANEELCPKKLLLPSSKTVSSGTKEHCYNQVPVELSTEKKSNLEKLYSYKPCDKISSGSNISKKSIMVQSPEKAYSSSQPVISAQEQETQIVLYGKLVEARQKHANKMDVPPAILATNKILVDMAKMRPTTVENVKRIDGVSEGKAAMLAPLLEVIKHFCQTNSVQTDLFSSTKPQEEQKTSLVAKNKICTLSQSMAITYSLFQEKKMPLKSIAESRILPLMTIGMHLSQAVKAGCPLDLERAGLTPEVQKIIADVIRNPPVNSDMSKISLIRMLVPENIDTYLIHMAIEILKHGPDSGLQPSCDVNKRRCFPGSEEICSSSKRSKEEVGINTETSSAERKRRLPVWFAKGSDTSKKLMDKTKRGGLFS
#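 Screening of the MLSMR collection measured strand separation of a quenched forked DNA duplex (100 nM) by 20 nM WRN with 2 mM ATP, all final. Compounds were preincubated with enzyme 15 min at room temperature.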
# Numbers without * were called inactive; ? = inconclusive; . = no result given; ! = a repeat was not active; [ ] = remark or other dose. The call rests on the fitted dose curve; in most records, active means well fitted curve in the direction sought with a large enough effect; inconclusive means small, poorly fitted or top-dose-only effect, or another doubt; inactive means no such curve, though single readings can be large; an effect the other way counts as inactive or inconclusive. Potency means the concentration at half of the fitted maximal effect.
SMILES,POLK inh,FEN1 inh,POLB inh,Pol iota inh,Pol eta inh,WRN inhibitor
O=C(CSc1ccc(-c2ccco2)nn1)c1ccc(F)cc1,31.6µM*,?,?,14.1µM*,?,44.7µM*
O=C(NC1CCCC1)C(=O)N(Cc1cccnc1)C(C(=O)NC1CCCC1)c1ccco1 (centres undefined),-3.2%,-13.6%,-19.0%,2.7%,1.7%,1.8%
O=C(/C=C/c1ccco1)N1CCN(S(=O)(=O)c2cccs2)CC1,-13.1%,-2.2%,50.1µM*,39.8µM*,?,-1.1%[11.6 µM]
NC(=O)C1CCN(c2ncnc3c2cnn3-c2ccccc2)CC1,-5.1%[60.1 µM],-5.3%,0.2%,16.5%,-11.1%,.
C=CCn1c(C)cc(C(=O)CSc2nnc(-c3cccc(S(=O)(=O)N(CC)CC)c3)o2)c1C,2.3%,-3.3%,-1.8%,2.5%,-10.1%,0.5%
C/C=C\C=C/C(=O)Nc1cccc(C2=NOC3(C2)C[C@@H](C(N)=O)N(C(=O)c2ccccc2)C3)c1 (some centres undefined),.,.,-0.2%,.,.,.
Cc1ccc(C(=O)NNC(=O)c2ccc3ccccc3c2)cc1,-16.4%,-1.8%,.,59.3%,-9.9%,-10.1%
CC1CC(C)CN(C(=O)CSc2nc3ccsc3c(=O)n2Cc2ccccn2)C1 (centres undefined),-11.3%,-14.3%,17.8%,13.2%,-5.8%,0.4%
CCCCn1c(N)c(N(CC(C)C)C(=O)c2cc(-c3ccco3)nc3ccccc23)c(=O)[nH]c1=O,?,9.5%,.,39.8µM*,28.2µM*,-25.2%
O=C(Nc1ccccc1)c1nc[nH]c1C(=O)NCCN(CCNC(=O)c1[nH]cnc1C(=O)Nc1ccccc1)CCNC(=O)c1[nH]cnc1C(=O)Nc1ccccc1,-31.7%,6.0%,.,79.4µM*,-9.0%,-11.2%
C=CCOc1ccc2cccc(/C=N/NC(=O)c3cc4cc([N+](=O)[O-])ccc4s3)c2c1,-9.8%,0.1%,-26.1%,2.6%,9.4%,-3.6%
Cc1ccc(C(=O)N/N=C/c2ccc([N+](=O)[O-])s2)cc1,-14.9%,-4.6%,28.2µM*,?,-5.0%,-15.0%
O=C(N/N=C/c1cccc2ccccc12)c1ccncc1,-10.9%,-0.3%,20.1%,2.7%,-2.8%,11.2%
O=C(Nc1ccc(Cl)cc1)Nc1nnc(-c2ccncc2)s1,-3.3%,-0.8%,-13.4%,12.7%,?,-3.4%
COc1ccc(OC)c(S(=O)(=O)N2CCC(C(=O)NCCc3ccccc3)CC2)c1,0.4%,-13.2%,11.1%,10.7%,-0.2%,-6.0%
CCC(C)/C(C)=N/Nc1ccc(S(N)(=O)=O)cc1[N+](=O)[O-] (centres undefined),0.0%,-8.6%,5.1%,115.9%,89.1µM*,4.4%
CC(=O)c1ccc(NC(=O)c2ccc3snnc3c2)cc1,-14.0%,-9.0%,25.1µM*,?,?,-17.0%
C=CCn1c(COc2cccc(C)c2)nnc1SCC(=O)c1c(N)n(C)c(=O)n(C)c1=O,3.6%,-3.4%,.,28.6%,-14.5%,1.0%
COc1cc(OC)cc(C(=O)Nc2nc(-c3nnn(-c4ccc(F)c(Cl)c4)c3C)ns2)c1,9.8%,-27.0%,3.16µM*,?,-12.9%,.
COc1ccccc1-c1cc(C(F)(F)F)nc(N2CCN(c3ccc(F)cc3)CC2)n1,1.7%,-1.9%,7.7%,6.0%,-10.8%,5.0%
CCn1cc2nc(SCC(=O)Nc3ccc(C)cc3C)n(Cc3ccc(C)cc3)c(=O)c2n1,-32.5%,-6.6%,10µM*,20.8%,79.4µM*,.
CCCc1cc(C(=O)OCC(=O)NCCc2ccccc2)sc1C,.,.,.,.,-1.0%,-2.6%
CC(C)c1ccc(NC(=O)COC(=O)CC2CCCC2)cc1,-22.0%,?,.,7.0%,-17.5%,1.1%
COc1ccc(/C=C/C(=O)OCC(=O)Nc2ncc(Cl)cc2Cl)cc1,-7.9%,-8.1%,.,-21.7%,?,-21.0%
Cn1c2cc(C#N)sc2c2cnn(Cc3ccc(F)cc3)c(=O)c21,-1.5%,1.3%,.,-49.1%,-12.0%,.
SMILES,POLK inh,FEN1 inh,POLB inh,Pol iota inh,Pol eta inh,WRN inhibitor
Cc1cc(C)c(S(=O)(=O)Nc2cc(SCC(=O)O)c(O)c3ccccc23)cc1C,-14.4%,-34.6%,-21.4%,20µM*,35.5µM*,22.4µM*
O=S(c1ccccc1O)S(=O)c1ccccc1O (centres undefined),?,?,.,12.6µM*,22.4µM*,14.1µM*
COCC1CCN(C(=O)C2CCC(=O)N(CCc3ccc(Cl)cc3)C2)CC1 (centres undefined),6.3%,2.7%,-13.7%,-23.2%,-12.1%,1.4%
O=C(O)CCCCCN1C(=O)/C(=C\c2ccc(-c3ccc(Cl)cc3)o2)SC1=S,79.4µM*,3.6%,?,35.5µM*,?,-8.8%[11.6 µM]
Cc1cc(C)cc(NC(=O)Cn2nnc(C(=O)NCc3ccccc3Cl)c2N)c1,10.8%,2.8%,16.5%,?,-8.8%,-22.4%
S=c1[nH]nc(-c2ccc(Cl)cc2)n1/N=C/C=C/c1ccco1,-20.4%,-14.9%,25.1µM*,-12.1%,?,-26.4%
Cc1ccc(C=C2C(=O)c3ccccc3C2=O)s1,-15.7%,-11.3%,-0.7%,25.1µM*,?,?
O=C(COC(=O)c1ccc(Br)o1)NCc1ccco1,?,-10.5%,.,50.1µM*,10µM*,?
O=c1cc(-c2c(O)c3ccccc3n(Cc3ccccc3)c2=O)[nH][nH]1,79.4µM*,?,8.91µM*,?,?,?
Nc1ccc2c(O)cc(S(=O)(=O)O)cc2c1,14.1µM*,8.91µM*,.,8.91µM*,5.62µM*,?
O=C1c2ccccc2-c2onc3c(Oc4ccccc4)cc(O)c1c23,.,.,35.5µM*,.,.,.
O=C(Nc1ccccc1)c1nc[nH]c1C(=O)NCCCNC(=O)c1[nH]cnc1C(=O)Nc1ccccc1,0.0%,-16.2%,.,-7.8%,-12.9%,-0.4%
O=C(NNc1nc2c(F)cccc2s1)c1cc(=O)c2ccccc2o1,-17.8%,0.6%,?,22.4µM*,?,-19.1%[57.1 µM]
CCOc1ccc(CCNC(=O)C2CCN(C(=O)N(C)C)CC2)cc1OCC,-6.3%[60.1 µM],-1.7%,2.8%,2.2%,4.9%,-1.2%
COc1ccc(C(=O)c2nccc3cc(OC)c(OC)cc23)cc1OC,-16.4%,-16.4%,.,?,?,-12.1%
Cc1ccc(S(=O)(=O)/N=C2/C=C(C3C(=O)CC(C)(C)CC3=O)C(=O)c3ccccc32)cc1,-25.5%,-16.3%,?,?,-11.6%,16.8µM*
CCCCCCCCCCC/C=C\C(C)(C)/C=C\CCCC(=O)O,26.7µM*!,.,31.6µM*,28.2µM*,28.2µM*,.
O=C(Nc1ccc(Cl)cc1Cl)c1cnn2c1NC(=C1CC1)C=C2C(F)F,6.2%,-6.0%,.,28.4%,.,.
Cc1cccc(NC(=O)CSc2nc(-c3ccco3)nc3cc(=O)[nH]n23)c1,-5.6%,-16.3%,?,?,?,.
O=C(COC(=O)c1cc(-c2ccc(Cl)s2)nc2ccccc12)NCc1ccco1,-10.1%,3.4%,1.4%,?,20µM*,35.5µM*
COc1cc(NC(=O)CSc2ccc(-c3ccco3)nn2)cc(OC)c1,-32.6%,12.1%,?,50.1µM*,-17.4%,-9.2%
COc1ccc(N2CCN(S(=O)(=O)c3ccc(-n4cnnn4)c(C)c3)CC2)cc1,?,-16.0%,28.2µM*,?,31.6µM*,?

# Screens deposited in PubChem BioAssay by National Center for Advancing Translational Sciences (NCATS).
